Measurements published in the supplement of paper PMC10849652.
Targets with a hit are over-represented here; the source holds about 7,900 in all. About 0.6% of all pairs of compound and target were hits. Unmarked numbers belong to inactive results.

Tests used:
Assay in all cases: log2 fold change, soluble protein after heating vs DMSO (PISA); higher = thermal stabilisation; K562 cells, 10 uM, 30 min; active = over 0.2 and 3.5 SD of the protein, either way, in both replicates (recomputed)
bafetinib = compound: Cc1ccc(NC(=O)c2ccc(CN3CC[C@H](N(C)C)C3)c(C(F)(F)F)c2)cc1Nc1nccc(-c2cncnc2)n1 [bafetinib]
Procedure, shortened: (§1)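 K562 cells at 2×10^6 cells/mL were exposed to 10 μM compound for 30 min, then aliquots were heated for 3 min across 48°C-58°C, pooled, and extracted in PBS containing 0.5% NP-40 at 4°C. The supernatant after 21,000xg for 90 min was taken as soluble protein and measured by TMTpro 16plex LC-MS/MS with channel sums equalised. Thermal stability is reported relative to control samples, with values from duplicates. Fold changes are given on a log2 scale.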

[1] = compound: Cc1cccc(CC(=O)N2CCc3c2ccc(-c2cn(C)c4ncnc(N)c24)c3F)n1
Procedure, shortened: as §1

nilotinib = compound: Cc1cn(-c2cc(NC(=O)c3ccc(C)c(Nc4nccc(-c5cccnc5)n4)c3)cc(C(F)(F)F)c2)cn1 [nilotinib]
Procedure, shortened: as §1

[2] = compound: Cc1nc(Nc2n[nH]c3c2CN(C(=O)N[C@H](CN(C)C)c2ccccc2)C3(C)C)c2sccc2n1
Procedure, shortened: as §1

dasatinib = compound: Cc1nc(Nc2ncc(C(=O)Nc3c(C)cccc3Cl)s2)cc(N2CCN(CCO)CC2)n1 [dasatinib]
Procedure, shortened: as §1

[3] = compound: Cc1ncc(-c2ccnc(Nc3ccc(S(C)(=O)=O)cc3)n2)n1C(C)C
Procedure, shortened: as §1

[4] = compound: Cn1cc(-c2ccc3c(c2)CCN3C(=O)Cc2cccc(C(F)(F)F)c2)c2c(N)ncnc21
Procedure, shortened: as §1

[5] = compound: Cn1cc(-c2ccc3nnc(C(F)(F)c4ccc5ncccc5c4)n3n2)cn1
Procedure, shortened: as §1

tipifarnib = compound: Cn1cncc1[C@@](N)(c1ccc(Cl)cc1)c1ccc2c(c1)c(-c1cccc(Cl)c1)cc(=O)n2C [tipifarnib]
Procedure, shortened: as §1

mubritinib = compound: FC(F)(F)c1ccc(/C=C/c2nc(COc3ccc(CCCCn4ccnn4)cc3)co2)cc1 [mubritinib]
Procedure, shortened: as §1

Sequence of UniProt Q9Y287 (Q9Y287 whole entry, looked up): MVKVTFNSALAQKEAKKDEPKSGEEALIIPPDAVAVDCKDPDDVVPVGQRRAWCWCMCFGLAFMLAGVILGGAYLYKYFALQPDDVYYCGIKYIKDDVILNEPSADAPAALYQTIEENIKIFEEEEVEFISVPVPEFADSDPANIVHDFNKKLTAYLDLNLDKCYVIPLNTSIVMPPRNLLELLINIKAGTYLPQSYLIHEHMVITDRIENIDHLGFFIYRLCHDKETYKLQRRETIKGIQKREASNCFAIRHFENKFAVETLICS
Sequence of UniProt O95279 (O95279 whole entry, looked up): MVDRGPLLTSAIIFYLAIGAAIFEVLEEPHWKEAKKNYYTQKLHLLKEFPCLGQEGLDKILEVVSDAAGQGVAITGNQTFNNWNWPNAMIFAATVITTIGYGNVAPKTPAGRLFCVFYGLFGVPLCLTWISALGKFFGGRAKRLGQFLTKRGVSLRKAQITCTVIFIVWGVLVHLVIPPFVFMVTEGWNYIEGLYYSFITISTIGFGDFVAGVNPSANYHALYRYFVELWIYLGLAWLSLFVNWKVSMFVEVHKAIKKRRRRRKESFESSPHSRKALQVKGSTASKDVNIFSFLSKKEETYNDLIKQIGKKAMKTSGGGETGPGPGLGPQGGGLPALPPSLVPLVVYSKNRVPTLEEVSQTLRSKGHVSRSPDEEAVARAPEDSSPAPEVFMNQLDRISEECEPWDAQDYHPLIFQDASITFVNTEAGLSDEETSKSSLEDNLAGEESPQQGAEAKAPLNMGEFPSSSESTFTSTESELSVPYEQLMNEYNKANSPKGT
Sequence of UniProt Q9Y4K4 (Q9Y4K4 whole entry, looked up): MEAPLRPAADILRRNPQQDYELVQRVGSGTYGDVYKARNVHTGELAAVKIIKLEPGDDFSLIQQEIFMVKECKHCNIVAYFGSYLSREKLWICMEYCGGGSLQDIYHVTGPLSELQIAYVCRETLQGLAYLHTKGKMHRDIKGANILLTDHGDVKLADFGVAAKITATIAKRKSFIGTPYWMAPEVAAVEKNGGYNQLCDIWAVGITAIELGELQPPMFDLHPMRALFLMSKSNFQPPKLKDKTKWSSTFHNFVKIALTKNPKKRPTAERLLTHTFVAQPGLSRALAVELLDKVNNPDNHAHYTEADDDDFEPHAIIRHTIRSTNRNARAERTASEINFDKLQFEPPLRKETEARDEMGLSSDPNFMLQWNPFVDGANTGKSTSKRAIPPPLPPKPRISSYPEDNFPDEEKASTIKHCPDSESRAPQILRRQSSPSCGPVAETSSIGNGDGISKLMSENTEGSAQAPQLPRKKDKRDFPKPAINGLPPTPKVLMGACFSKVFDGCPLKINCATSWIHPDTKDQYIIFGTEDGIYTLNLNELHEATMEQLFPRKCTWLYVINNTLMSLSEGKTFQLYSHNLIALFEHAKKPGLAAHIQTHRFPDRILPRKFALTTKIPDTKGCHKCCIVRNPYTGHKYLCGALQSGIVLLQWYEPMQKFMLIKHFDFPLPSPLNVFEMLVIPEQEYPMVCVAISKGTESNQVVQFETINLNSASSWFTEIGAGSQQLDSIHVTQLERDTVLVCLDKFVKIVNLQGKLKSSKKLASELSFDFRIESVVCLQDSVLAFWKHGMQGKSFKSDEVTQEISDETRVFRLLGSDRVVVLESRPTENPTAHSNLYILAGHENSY
Sequence of UniProt Q9NYL2 (Q9NYL2 whole entry, looked up): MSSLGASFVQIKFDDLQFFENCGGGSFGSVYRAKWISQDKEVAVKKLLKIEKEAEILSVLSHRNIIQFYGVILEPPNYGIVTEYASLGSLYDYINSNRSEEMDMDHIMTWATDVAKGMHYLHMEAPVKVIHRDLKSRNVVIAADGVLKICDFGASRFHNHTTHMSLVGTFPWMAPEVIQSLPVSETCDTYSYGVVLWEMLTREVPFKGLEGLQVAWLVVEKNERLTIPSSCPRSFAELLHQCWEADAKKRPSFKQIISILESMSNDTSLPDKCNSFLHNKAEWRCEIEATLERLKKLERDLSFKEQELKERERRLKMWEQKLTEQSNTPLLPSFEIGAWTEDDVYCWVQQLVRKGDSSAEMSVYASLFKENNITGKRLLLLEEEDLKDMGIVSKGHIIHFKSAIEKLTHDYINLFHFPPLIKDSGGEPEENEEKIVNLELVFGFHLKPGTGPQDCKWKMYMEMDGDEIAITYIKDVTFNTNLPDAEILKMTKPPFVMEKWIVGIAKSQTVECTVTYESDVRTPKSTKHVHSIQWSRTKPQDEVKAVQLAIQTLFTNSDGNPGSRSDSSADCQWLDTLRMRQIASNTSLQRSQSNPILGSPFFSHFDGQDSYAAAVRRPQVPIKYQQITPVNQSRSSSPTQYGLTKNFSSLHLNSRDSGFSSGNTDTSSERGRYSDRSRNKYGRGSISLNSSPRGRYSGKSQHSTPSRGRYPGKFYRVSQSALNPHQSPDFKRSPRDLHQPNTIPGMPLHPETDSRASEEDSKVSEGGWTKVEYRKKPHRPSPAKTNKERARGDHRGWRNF
Sequence of UniProt Q92604 (Q92604 whole entry, looked up): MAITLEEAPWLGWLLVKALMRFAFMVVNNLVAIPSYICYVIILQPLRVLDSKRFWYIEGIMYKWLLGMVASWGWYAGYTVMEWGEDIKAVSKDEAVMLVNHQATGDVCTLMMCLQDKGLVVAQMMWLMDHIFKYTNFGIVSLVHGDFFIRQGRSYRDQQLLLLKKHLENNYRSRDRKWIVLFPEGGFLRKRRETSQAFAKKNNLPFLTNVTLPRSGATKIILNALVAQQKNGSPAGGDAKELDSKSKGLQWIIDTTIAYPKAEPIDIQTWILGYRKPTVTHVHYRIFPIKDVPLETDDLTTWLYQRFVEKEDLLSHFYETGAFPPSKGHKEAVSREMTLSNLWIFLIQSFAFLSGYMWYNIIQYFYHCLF
Sequence of UniProt Q8TDD5 (Q8TDD5 whole entry, looked up): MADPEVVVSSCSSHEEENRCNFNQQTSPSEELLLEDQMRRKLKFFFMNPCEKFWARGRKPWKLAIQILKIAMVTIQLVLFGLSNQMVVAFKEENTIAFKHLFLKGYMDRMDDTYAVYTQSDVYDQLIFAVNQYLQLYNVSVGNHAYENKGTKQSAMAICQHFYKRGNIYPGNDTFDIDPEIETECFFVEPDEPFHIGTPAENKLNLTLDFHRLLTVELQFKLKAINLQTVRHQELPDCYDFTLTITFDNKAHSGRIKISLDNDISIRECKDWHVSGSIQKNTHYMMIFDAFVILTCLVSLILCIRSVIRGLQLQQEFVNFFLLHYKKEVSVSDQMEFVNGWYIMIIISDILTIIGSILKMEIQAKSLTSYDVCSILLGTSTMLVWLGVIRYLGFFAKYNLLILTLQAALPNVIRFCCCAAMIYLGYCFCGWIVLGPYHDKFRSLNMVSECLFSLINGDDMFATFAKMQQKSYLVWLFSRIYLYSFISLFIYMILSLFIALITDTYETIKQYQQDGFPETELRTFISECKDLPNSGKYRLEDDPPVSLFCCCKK
Sequence of UniProt Q8WYH8 (Q8WYH8 whole entry, looked up): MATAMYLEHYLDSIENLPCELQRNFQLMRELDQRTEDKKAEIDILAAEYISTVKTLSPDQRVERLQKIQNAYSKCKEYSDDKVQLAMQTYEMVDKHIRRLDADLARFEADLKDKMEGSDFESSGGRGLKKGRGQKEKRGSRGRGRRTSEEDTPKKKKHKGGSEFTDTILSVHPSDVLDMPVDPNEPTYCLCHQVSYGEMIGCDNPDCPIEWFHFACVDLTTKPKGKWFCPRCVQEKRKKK
Sequence of UniProt Q32MZ4 (Q32MZ4 whole entry, looked up): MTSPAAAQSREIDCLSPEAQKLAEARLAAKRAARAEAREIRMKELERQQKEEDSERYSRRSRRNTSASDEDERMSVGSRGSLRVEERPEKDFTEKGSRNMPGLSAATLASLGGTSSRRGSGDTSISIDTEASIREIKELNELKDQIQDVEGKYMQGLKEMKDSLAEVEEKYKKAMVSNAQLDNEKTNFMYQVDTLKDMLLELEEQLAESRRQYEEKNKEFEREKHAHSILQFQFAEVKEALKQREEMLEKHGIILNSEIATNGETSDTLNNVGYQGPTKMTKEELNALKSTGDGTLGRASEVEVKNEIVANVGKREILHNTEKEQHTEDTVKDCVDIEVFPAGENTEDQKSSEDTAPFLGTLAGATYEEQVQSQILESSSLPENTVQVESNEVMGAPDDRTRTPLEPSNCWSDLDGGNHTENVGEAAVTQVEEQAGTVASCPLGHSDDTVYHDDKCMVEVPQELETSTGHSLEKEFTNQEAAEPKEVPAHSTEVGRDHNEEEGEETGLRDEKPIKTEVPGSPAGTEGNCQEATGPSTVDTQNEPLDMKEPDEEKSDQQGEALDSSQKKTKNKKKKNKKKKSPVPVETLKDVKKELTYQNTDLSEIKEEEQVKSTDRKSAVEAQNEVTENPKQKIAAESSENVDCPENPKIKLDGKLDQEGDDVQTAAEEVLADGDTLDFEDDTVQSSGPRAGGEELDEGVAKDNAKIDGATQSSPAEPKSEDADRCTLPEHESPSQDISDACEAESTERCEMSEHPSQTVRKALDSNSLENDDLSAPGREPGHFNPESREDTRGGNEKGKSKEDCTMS
Sequence of UniProt O15243 (O15243 whole entry, looked up): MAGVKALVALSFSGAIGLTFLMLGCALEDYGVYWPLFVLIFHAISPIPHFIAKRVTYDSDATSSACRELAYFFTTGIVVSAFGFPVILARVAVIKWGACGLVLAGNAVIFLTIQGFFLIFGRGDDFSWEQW
Sequence of UniProt P24592 (P24592 whole entry, looked up): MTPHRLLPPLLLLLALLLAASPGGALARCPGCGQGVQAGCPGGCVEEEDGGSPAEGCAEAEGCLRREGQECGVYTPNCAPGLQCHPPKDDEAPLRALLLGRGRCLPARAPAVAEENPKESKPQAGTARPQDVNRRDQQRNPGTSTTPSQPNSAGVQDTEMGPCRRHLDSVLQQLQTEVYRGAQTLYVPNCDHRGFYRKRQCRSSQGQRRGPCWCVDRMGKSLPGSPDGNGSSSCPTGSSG
Sequence of UniProt Q52LA3 (Q52LA3 whole entry, looked up): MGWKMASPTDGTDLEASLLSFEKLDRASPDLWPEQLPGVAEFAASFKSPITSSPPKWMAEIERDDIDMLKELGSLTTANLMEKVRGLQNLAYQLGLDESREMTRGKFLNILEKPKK

Row | Target | log2 fold change (bafetinib) | log2 fold change [1] | log2 fold change (nilotinib) | log2 fold change [2] | log2 fold change (dasatinib) | log2 fold change [3] | log2 fold change [4] | log2 fold change [5] | log2 fold change (tipifarnib) | log2 fold change (mubritinib)
1 | INPP5B (UniProt P32019) | 0.103 | -0.059 | -0.077 | 0.001 | -0.111 | 0.014 | -0.005 | -0.032 | 0.072 | 0.018
2 | KCNK5 (UniProt O95279) | -0.31 | 0.025 | – | – | -0.472 | – | 0.139 | – | -0.183 | 0.076
3 | IP6K1 (UniProt Q92551) | 0.02 | 0.033 | – | – | -0.361 | – | 0.024 | 0.116 | -0.038 | 0.137
4 | ITM2B (UniProt Q9Y287) | -0.112 | – | 0.006 | -0.062 | 0.006 | 0.033 | 0.035 | -0.04 | 0.006 | 0.059
5 | MAP4K5 (UniProt Q9Y4K4) | -0.064 | -0.001 | 0.136 | -0.093 | – | -0.116 | -0.125 | 0.019 | -0.146 | 0.022
6 | LENG8 (UniProt Q96PV6) | -0.088 | 0.112 | 0.006 | -0.036 | -0.388 | -0.146 | -0.039 | -0.031 | – | 0.032
7 | MCOLN3 (UniProt Q8TDD5) | -0.03 | -0.183 | -0.289 | -0.113 | – | 0.041 | – | 0.079 | 0.072 | 0.05
8 | KMT2C isoform 3 (UniProt Q8NEZ4) | -0.209 | -0.041 | -0.049 | -0.093 | 0.043 | 0.001 | 0.094 | -0.215 | – | 0.083
9 | LPGAT1 (UniProt Q92604) | -0.086 | – | -0.04 | -0.128 | 0.086 | 0.048 | 0.055 | -0.082 | 0.01 | 0.067
10 | IGFBP4 (UniProt P22692) | -0.126 | -0.173 | 0.077 | -0.06 | 0.14 | -0.007 | 0.116 | -0.102 | 0.033 | -0.15
11 | LRRFIP1 isoform 4 (UniProt Q32MZ4) | – | -0.046 | – | – | -0.095 | – | -0.226 | – | – | –
12 | LRRCC1 (UniProt Q9C099) | – | – | – | – | 0.017 | – | – | 0.063 | – | –
13 | ING5 (UniProt Q8WYH8) | – | – | – | – | – | – | 0.164 | – | 0.045 | 0.206
14 | MAML1 (UniProt Q92585) | – | – | – | – | – | – | 0.087 | -0.009 | – | –
15 | LEPROT (UniProt O15243) | – | 0.03 | – | – | 0.188 | – | -0.193 | – | – | 0.041
16 | MAP3K20 isoform 2 (UniProt Q9NYL2) | – | – | 0.098 | 0.014 | – | -0.07 | – | – | 0.138 | -0.134
17 | IGFBP6 (UniProt P24592) | – | – | – | – | -0.038 | – | 0.152 | 0.006 | – | –
18 | LOX (UniProt P28300) | -0.734 (active) | – | -0.183 | 0.175 | – | 0.12 | – | – | – | -0.017
19 | LIN52 (UniProt Q52LA3) | – | – | – | – | -0.049 | – | – | – | – | -0.117
20 | KIZ (UniProt Q2M2Z5) | – | 0.268 | – | – | – | – | -0.446 | 0.196 | 0.217 | –
